The values below come from PubChem BioAssay (NCI).

This is part of a sample that, as a whole, favours compounds with a hit. Of some 83,000 tested, about 20% had one in any assay.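 Interpretation: 100, growth as untreated; towards 0, rising growth inhibition; 0, no net growth; 0 to -100, cell death. Compounds scoring below 10 were considered active.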 A number with no mark means an inactive call. Calls of active or inactive are those of the source.

What all share (experiment): NCI-60 one-dose screen, 48 h (100 = growth as untreated, 0 = no growth, -100 = all killed)
Settings in all cases: 10 µM

Assay [1] relates to HT29 colon.
In assay [2] the test system is SNB-75 CNS.
The test system of assay [3] is SNB-19 CNS.
The subject of assay [4] is PC-3 prostate.
For assay [5], the system named is SK-MEL-5 melanoma.
In assay [6] the test system is UACC-62 melanoma.
The test system of assay [7] is LOX IMVI melanoma.
The test system of assay [8] is SK-MEL-28 melanoma.
Assay [9] deals with SK-MEL-2 melanoma.
Assay [10] relates to EKVX NSCLC.
Assay [11] concerns SN12C renal.
The subject of assay [12] is UO-31 renal.
Assay [13] has as its system TK-10 renal.
Assay [14] deals with ACHN renal.
In assay [15] the test system is A498 renal.
Assay [16] relates to CCRF-CEM leukemia.
In assay [17] the test system is MOLT-4 leukemia.
The test system of assay [18] is SR leukemia.
Assay [19] has as its system CAKI-1 renal.

`CC(C)=CCc1cc(O)cc2c1OC(C=C(C)C)C1=C2C(=O)C2=C(NCCS2(=O)=O)C1=O` (stereo unspecified): the growth was -14.9% (active) in assay [1]; 18.5% in assay [2]; -44.5% (active) in assay [3]; 10% in assay [4]; -96.7% (active) in assay [5]; -18.9% (active) in assay [6]. For the same compound, the growth in [7] is -56.2% (active); in assay [8], -33.4% (active); in assay [9] it was -28.9% (active); in assay [10], -1.26% (active); in assay [11], -59% (active); in assay [12], 67.3%. Further, the growth was 106% in assay [13]; 26.2% in assay [14]; 50.2% in assay [15]; 1.9% (active) in assay [16]; -34.5% (active) in assay [17]; 1.49% (active) in [18].
Consider `Clc1ccc(-c2cn(-c3ccccc3)c(-c3ccccc3)n2)c(Cl)c1`, for which the growth in assay [1] was -100% (active); in [2], -83.3% (active); in [3], 43.7%; in [4], -98.3% (active); in assay [5], 68.1%; in assay [6], 37%. Further, the growth was -76.3% (active) in assay [7]; 6.05% (active) in assay [8]; 50.5% in assay [10]; 12.2% in assay [11]; -66.9% (active) in assay [12]; -82.9% (active) in [13]. For the same compound, the growth is -100% (active) in assay [14]; -28.3% (active) in assay [15]; 34.8% in [16]; 6.15% (active) in assay [17]; -51.6% (active) in [18].
As to `COc1ccc(Nc2cc(C)nc(NCCCNc3ccnc4cc(Cl)ccc34)n2)cc1`, the growth in assay [1] was -70.2% (active); in assay [2], -82.5% (active); in [3], 6.85% (active); in assay [4], 7.12% (active); in [5] it was -100% (active); in assay [6] it was -89.8% (active). Moreover, the growth is -80% (active) in assay [7]; -100% (active) in assay [8]; -94.6% (active) in [9]; 1.94% (active) in assay [11]; -73.5% (active) in assay [12]; -83.9% (active) in [13]. Further, the growth in assay [14] is -93% (active); in [15], -0.29% (active); in [16], -21.9% (active); in [17], -35.1% (active).
In the case of `S=C1SCC(c2ccccc2)S1` (stereo unspecified), the growth in assay [1] was 103%; in assay [2] it was 92.2%; in assay [3], 97.8%; in assay [4], 99.7%; in assay [5], 103%; in assay [6], 100%. Also, the growth in [7] is 103%; in [8], 103%; in assay [11], 101%; in [12], 104%; in [13], 107%; in assay [14], 101%. Moreover, the growth in assay [19] was 97.1%; in assay [15], 102%; in assay [16], 101%; in [17] it was 107%; in assay [18], 103%.
Take `COc1ccc(-c2nc(-c3nc4cc(Cl)c(F)cc4[nH]3)c3ccccn23)cc1`: the growth is 31.5% in assay [1]; 66.2% in assay [2]; 55.5% in assay [3]; 34.6% in assay [4]; 59.4% in [5]; 74.5% in [6]. Also, the growth in assay [7] was 65.9%; in assay [8], 91.8%; in assay [9], 50%; in [11], 66.3%; in assay [12], 28%; in assay [13], 64.7%. For the same compound, the growth in assay [14] is 79.1%; in [19], 67.1%; in assay [15], 32.4%; in [16] it was 35.6%; in [17] it was 43.4%; in assay [18], 33.7%.
As to `CCCCCCN1C(=O)C2=C(c3ccc(Cl)cc3)Nc3c(c(C)nn3-c3ccccc3)C2c2ccccc21` (stereo unspecified), the growth in [1] is 98.1%; in assay [2] it was 83.6%; in assay [3], 89.4%; in assay [4] it was 76.7%; in assay [5], 92.7%; in [6], 94.8%. Further, the growth in assay [7] was 94.6%; in [8], 96.4%; in assay [9], 91.1%; in assay [11] it was 91.2%; in assay [12] it was 79.2%; in assay [13] it was 107%. For the same compound, the growth in [14] was 97.1%; in assay [19], 74.5%; in assay [15] it was 87.5%; in assay [16] it was 85.8%; in assay [17], 73.4%; in assay [18], 76.3%.
As to `Cc1ccc(-c2nc(/C=C3/C(=O)N(C)c4ccc(F)cc43)c3ccccn23)cc1`, the growth in assay [1] is 112%; in assay [2], 87.4%; in assay [3], 101%; in [4], 113%; in assay [5], 95.6%; in assay [6] it was 97.8%. The growth in [7] is 95.9%; in assay [8], 108%; in assay [9], 115%; in assay [10], 98.1%; in assay [11], 96.1%; in [12] it was 85.8%. The growth is 128% in [13]; 88.5% in assay [14]; 105% in assay [19]; 95.9% in assay [15]; 111% in assay [16]; 100% in [17]. In assay [18], the growth was 97.5%.
`CCOC(=O)N1C=CC2C=CC1C1C=CC=CC2N1C(=O)OCC` (stereo unspecified): the growth in assay [1] is 94.8%; in assay [2], 80.4%; in assay [3] it was 94.1%; in assay [4] it was 90.1%; in assay [5], 84.1%; in assay [6], 91.6%. The growth in assay [7] is 102%; in assay [8] it was 87.8%; in assay [9] it was 90.9%; in [11], 99.3%; in assay [12], 83.4%; in assay [13], 111%. In addition, the results for the growth in assay [14], in assay [15] and in assay [17] were 101%, 89.7% and 95.5%, respectively.
Take `COc1cc(Cl)cc(-c2nn(-c3cccc(NC(=O)Nc4ccc(Cl)c(Cl)c4)c3)cc2-c2ccncc2)c1`: the growth is 7.39% (active) in assay [1]; 16.2% in assay [2]; 17.8% in assay [3]; -5.03% (active) in [4]; 3.51% (active) in [5]; 4.38% (active) in [6]. Further, the growth is 9.24% (active) in assay [7]; 23.2% in assay [8]; -32.1% (active) in assay [9]; 15.5% in [11]; 0.635% (active) in [12]; 19.8% in [13]. In addition, the growth in assay [14] is 9.65% (active); in assay [19], 7.49% (active); in [15], -9.54% (active); in assay [16] it was 5.73% (active); in assay [17], -16.1% (active); in assay [18], -18.5% (active).
